Laboratory results: PubChem BioAssay (NCI)
Compounds without any hit were thinned out: in the full panel of roughly 83,000, 20% have a hit.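 A percent growth of 40 corresponds to 60% growth inhibition; 0 means no net growth; -100 means all cells died. Active threshold: below 10.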 A number with no mark means an inactive call. The source made the active and inactive calls.

test system: SK-MEL-28 melanoma; assay: NCI-60 one-dose screen, 48 h (100 = growth as untreated, 0 = no growth, -100 = all killed); settings: 10 µM unless noted
Method: Growth inhibition of the SK-MEL-28 human tumor cell line is measured as a screen for anti-cancer activity. Cells are grown in 96 well plates and exposed to the test compound for 48 hours. Compounds are tested at a single concentration, which is 10^-5 M for most compounds. The reported endpoint is percent growth (GI% or GIPRCNT), where numbers from 0 - 100% represent growth inhibition, and numbers from -100% - 0 represent cell death. For example, a value of 40 represents 60% growth inhibition. A value of 0 means no net growth occurred over the course of the experiment. A value of -40 indicates 40% of cells at the beginning of the experiment died by the end of the experiment. A value of -100 means all cells are dead at the end of the experiment.
NCI-60 Human Tumor Cell Lines Screen was performed using the standard one-dose NCI protocol, which is described in more detail at https://dtp.cancer.gov/discovery_development/nci-60/default.htm.
Compounds with GIPRCNT values below 10 were considered active. Activity score was based on GIPRCNT using the following formula: […]
Score is 0 for GIPRCNT values of 100 or above, 50 for GIPRCNT values of 0, and 100 for GIPRCNT values of -100.

SMILES | growth
COC(=O)c1cc(-c2cccs2)c(C#N)c(N)c1C#N | 114%
CCN(CC)P(=O)(N(CC)CC)N(CCCSC/C=C(\C)CC/C=C(\C)CCC=C(C)C)CCCN1CCN(C)CC1 | 107%
COc1ccc(/C=C/C(=O)c2ccc(NC(=O)CN3CCN(c4cc5c(cc4F)c(=O)c(C(=O)O)cn5C4CC4)CC3)cc2)cc1 | 106%
CC/C=C\C/C=C\C[C@H]1C/C=C2/C(=O)C=C[C@H]2C/C=C\CCC(=O)O1 | -1.61% (active)
COc1cc(CCn2nnc3c(Nc4ccc(N5CCOCC5)cc4)ncnc32)cc(OC)c1 | 97%
CC(=O)c1cc(C(=O)c2ccc3c(c2)Sc2ccccc2N3)c2cc(C)ccn12 | 56.1%
CC(=O)OC[Si](C)(C)c1ccccc1 | 98.2%
COc1ccc(-c2nc(-c3ccccc3)c(-c3ccccc3)n2C2CC2)cc1OC1CCCCC1 | 77.7%
COc1cc(C(=O)N2CCN(C(=O)c3ccco3)CC2)c(N)cc1OCc1ccccc1 | 114%
CC(C)(C)c1cn2cccc(C(=O)N3CCN(CC(=O)Nc4ccc(Cl)cc4C(=O)c4ccccc4Cl)CC3)c2n1 | 89.8%
COc1ccc(/C=C2\C(=O)N(C(=O)c3csc(NC(C)=O)n3)N=C2C)cc1 | 110%
COc1ccc2c(c1)C(=O)/C(=C/c1ccc(O)cc1)O2 | 92.6%
CCOC(=O)C(Cc1ccccc1)n1c(O)c(C=Nc2ccc(C(=O)OCCN(CC)CC)cc2)sc1=O (stereo not given) | 93.1%
O=C1CCC(=O)N1Cc1ccccc1 | 101%
COC(=O)[C@H]1[C@H](OC)[C@@H](OC(=O)/C=C/c2ccncc2)CC2CN3CCc4c([nH]c5cc(OC)ccc45)[C@@H]3C[C@@H]21 (stereo not given in full) | 94.5%
Cc1ccc2c(c1)ncn2-c1ncnc2c1CC(C)c1ccccc1N2C (stereo not given) | 44.4%
CNC(=O)c1cc(Oc2ccc3c(c2)sc2nc(-c4ccc(Cl)cc4)cn23)ccn1 | 104%
COc1ccc(/C=C(\C#N)c2ccc([N+](=O)[O-])cc2)c2ccccc12 | 59.2%
COc1ccccc1OCC(=O)Nc1sc2c(c1C(N)=O)CCC2 | 101%
CC(=O)/C=C/c1cc2cc(Cl)ccc2[nH]c1=O | 99.9%

SMILES | growth
O=c1cc(C2NCCc3c2[nH]c2ccccc32)c2c(ccc3ccccc32)o1 (stereo not given) | 92.7%
CC(C)C[C@H](NC(=O)[C@@H](Cc1ccccc1)n1ccc(Nc2ccccc2)cc1=O)B(O)O | 21.7%
CC(C)(C)c1cc(-c2nc3ccc(N4CCN(CCO)CC4)cc3[nH]2)cc(C(C)(C)C)c1O | 61.2%
O=c1[nH]c(CN2CCN(c3ccccc3F)CC2)nc2sc3c(c12)CCC3 | 117%
CCCCCC(=O)OCc1ccccc1 | 113%
O=C(/C=C/CN1CCOCC1)Nc1cc2c(Nc3ccc(F)c(Cl)c3F)ncnc2cc1OCCOC(F)F | 77.5%
COc1ccc(-c2nc(-c3nc4ccc(F)cc4[nH]3)cc3c2[nH]c2ccccc23)cc1 | 57.4%
C=CCN=C1NC(=O)/C(=C/c2cc(C(C)(C)C)c(O)c(C(C)(C)C)c2)S1 | 73.3%
NC(=O)NNC(=O)c1ccccc1 | 117%
Cc1cc2c(C(C)C)c(O)c(O)c(C=NCCCCCCC(=O)O)c2c(O)c1-c1c(C)cc2c(C(C)C)c(O)c(O)c(C=NCCCCCCC(=O)O)c2c1O | 40.2%
Cc1cccc(NC(=O)c2sc3nc4c(cc3c2N)CCCC4)c1 | 53%
COc1ccc(/C=C/C(=O)c2cccc(B(O)O)c2)cc1O | 79.2%
COc1cc(NCCN=C(N)NC(N)=NC(C)C)c2ncccc2c1 | 86.1%
Cc1cc(C)c2c(=O)[nH]c(SCC(=O)Nc3cccc(S(=O)(=O)N(C)C)c3)nc2n1 | 126%
C=CC(=O)N[C@H](/C=C/C(=O)OCC)Cc1ccc(-c2cc(Cl)cc(Cl)c2)cc1 | 113%
Cc1c(C2=NNC(c3ccc4c(c3)OCO4)C2)[n+]([O-])c2ccccc2[n+]1[O-] (stereo not given) | 113%
Nc1ccc(S(=O)(=O)c2ccc(Cl)cc2)cc1 | 102%
CC1Cc2c(N(C)C)ncnc2N(C)c2ccc(O)cc21 (stereo not given) | 98.6%
NS(=O)(=O)c1ccc(CN2C(=O)c3cccc4cccc(c34)C2=O)cc1 | 113%
O=C(c1c[nH]c2ccccc12)C(Sc1nc2ccccc2c(=O)[nH]1)c1ccccc1 (stereo not given) | 117%
